Measured values taken from PubChem BioAssay AID1159580 (chemical genetic matrix, 2015).
About 2,000 (36%) of roughly 5,500 compounds were called active. About 18% were inconclusive and are not listed. Rule as the data show it: active = normalized growth mostly below about 0.91 (no sharp cut-off); inconclusive = no clear call, values can overlap the other calls; inactive = mostly above about 0.92. This is one part of the list.

Experiment: chemical genetic growth profiling, strain panel (AID 1159580);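 also: tested at 20 µM; growth read once vehicle control cultures reached saturation at 30 °C; 1 = growth at the plate median or of vehicle wells; lower values mean less growth of the strain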
Conditions: growth OD

Measured: normalized growth

CO[C@@]1(NC(=O)CSCC#N)C(=O)N2C(C(=O)O)=C(CSc3nnnn3C)CSC21 (some centres not stated)
inactive: S. cerevisiae deletion strains, locus YJR075W, strain HOC1, stronger effect = lower value 1.01 | S. cerevisiae deletion strains, locus YKL009W, strain mrt4, stronger effect = lower value 1.04 | S. cerevisiae deletion strains, locus YKL068W, stronger effect = lower value 1.02 | S. cerevisiae deletion strains, locus YKL085W, strain MDH1 (second series), stronger effect = lower value 1.03 | S. cerevisiae deletion strains, locus YKL085W, strain MDH1, stronger effect = lower value 1.03 | S. cerevisiae deletion strains, locus YKL160W, strain elf1, stronger effect = lower value 0.959 | S. cerevisiae deletion strains, locus YKL190W, strain CNB1, stronger effect = lower value 0.995 | S. cerevisiae deletion strains, locus YKR001C, strain vps1, stronger effect = lower value 1.04 | S. cerevisiae deletion strains, locus YKR026C, strain gcn3, stronger effect = lower value 0.996 | S. cerevisiae deletion strains, locus YKR091W, strain srl3, stronger effect = lower value 0.982 | S. cerevisiae deletion strains, locus YLL001W, strain dnm1, stronger effect = lower value 0.96 | S. cerevisiae deletion strains, locus YLL026W, stronger effect = lower value 0.986 | S. cerevisiae deletion strains, locus YLL041C, strain sdh2, stronger effect = lower value 0.978 | S. cerevisiae deletion strains, locus YLR027C, strain aat2, stronger effect = lower value 0.99 | S. cerevisiae deletion strains, locus YLR039C, strain RIC1, stronger effect = lower value 1.07 | S. cerevisiae deletion strains, locus YLR058C, strain SHM2, stronger effect = lower value 1.01 | S. cerevisiae deletion strains, locus YLR102C, strain apc9, stronger effect = lower value 1.04 | S. cerevisiae deletion strains, locus YLR113W, strain HOG1, stronger effect = lower value 0.96 | S. cerevisiae deletion strains, locus YLR221C, strain rsa3, stronger effect = lower value 0.98 | S. cerevisiae deletion strains, locus YLR258W, strain gsy2, stronger effect = lower value 0.98 | S. cerevisiae deletion strains, locus YLR262C, strain YPT6 (second series), stronger effect = lower value 0.981 | S. cerevisiae deletion strains, locus YLR262C, strain YPT6, stronger effect = lower value 1.09 | S. cerevisiae deletion strains, locus YLR268W, strain sec22, stronger effect = lower value 1.02 | S. cerevisiae deletion strains, locus YLR320W, strain mms22, stronger effect = lower value 0.953 | S. cerevisiae deletion strains, locus YLR330W, strain CHS5, stronger effect = lower value 1.01 | S. cerevisiae deletion strains, locus YLR342W, strain FKS1 (second series), stronger effect = lower value 1.01 | S. cerevisiae deletion strains, locus YLR342W, strain FKS1, stronger effect = lower value 0.967 | S. cerevisiae deletion strains, locus YLR357W, strain rsc2, stronger effect = lower value 0.915 | S. cerevisiae deletion strains, locus YLR370C, strain arc18, stronger effect = lower value 0.984 | S. cerevisiae deletion strains, locus YLR371W, strain rom2, stronger effect = lower value 1.04 | S. cerevisiae deletion strains, locus YLR384C, strain iki3, stronger effect = lower value 1 | S. cerevisiae deletion strains, locus YLR418C, strain cdc73, stronger effect = lower value 1.04 | S. cerevisiae deletion strains, locus YML016C, strain PPZ1, stronger effect = lower value 1.01 | S. cerevisiae deletion strains, locus YML032C, strain rad52, stronger effect = lower value 1.05 | S. cerevisiae deletion strains, locus YML120C, strain ndi1, stronger effect = lower value 0.988 | S. cerevisiae deletion strains, locus YML124C, strain tub3, stronger effect = lower value 1.02 | S. cerevisiae deletion strains, locus YMR058W, strain fet3, stronger effect = lower value 1.01 | S. cerevisiae deletion strains, locus YMR078C, strain ctf18, stronger effect = lower value 1.03 | S. cerevisiae deletion strains, locus YMR125W, strain sto1, stronger effect = lower value 1.01 | S. cerevisiae deletion strains, locus YMR129W, stronger effect = lower value 0.995 | S. cerevisiae deletion strains, locus YMR205C, strain PFK2, stronger effect = lower value 0.965 | S. cerevisiae deletion strains, locus YMR223W, strain ubp8, stronger effect = lower value 1.04 | S. cerevisiae deletion strains, locus YMR231W, strain pep5, stronger effect = lower value 0.985 | S. cerevisiae deletion strains, locus YMR263W, strain SAP30, stronger effect = lower value 1.01 | S. cerevisiae deletion strains, locus YMR307W, strain GAS1, stronger effect = lower value 1.05 | S. cerevisiae deletion strains, locus YNL067W, strain RPL9B, stronger effect = lower value 1.01 | S. cerevisiae deletion strains, locus YNL071W, strain lat1, stronger effect = lower value 0.991 | S. cerevisiae deletion strains, locus YNL128W, strain TEP1, stronger effect = lower value 1.02 | S. cerevisiae deletion strains, locus YNL153C, strain GIM3, stronger effect = lower value 1.01 | S. cerevisiae deletion strains, locus YNL183C, strain NPR1, stronger effect = lower value 0.926 | S. cerevisiae deletion strains, locus YNL209W, strain ssb2, stronger effect = lower value 0.988 | S. cerevisiae deletion strains, locus YNL233W, strain BNI4, stronger effect = lower value 1.02 | S. cerevisiae deletion strains, locus YNL248C, strain rpa49, stronger effect = lower value 0.973 | S. cerevisiae deletion strains, locus YNL250W, strain rad50, stronger effect = lower value 1.05 | S. cerevisiae deletion strains, locus YNL271C, strain bni1, stronger effect = lower value 1.04 | S. cerevisiae deletion strains, locus YNL298W, strain CLA4, stronger effect = lower value 1.04 | S. cerevisiae deletion strains, locus YNL307C, strain MCK1, stronger effect = lower value 1.04 | S. cerevisiae deletion strains, locus YNL322C, strain KRE1 (second series), stronger effect = lower value 0.959 | S. cerevisiae deletion strains, locus YNL322C, strain KRE1, stronger effect = lower value 1.02 | S. cerevisiae deletion strains, locus YNR049C, strain mso1, stronger effect = lower value 0.975 | S. cerevisiae deletion strains, locus YNR052C, strain pop2, stronger effect = lower value 1.05 | S. cerevisiae deletion strains, locus YOL006C, strain TOP1, stronger effect = lower value 1.03 | S. cerevisiae deletion strains, locus YOL012C, strain htz1 1.23 | S. cerevisiae deletion strains, locus YOL147C, strain pex11, stronger effect = lower value 1.03 | S. cerevisiae deletion strains, locus YOR001W, strain rrp6, stronger effect = lower value 1.01 | S. cerevisiae deletion strains, locus YOR061W, strain CKA2, stronger effect = lower value 1.01 | S. cerevisiae deletion strains, locus YOR069W, strain VPS5, stronger effect = lower value 1.01 | S. cerevisiae deletion strains, locus YOR070C, strain gyp1, stronger effect = lower value 0.989 | S. cerevisiae deletion strains, locus YOR080W, strain dia2, stronger effect = lower value 0.997 | S. cerevisiae deletion strains, locus YOR083W, strain WHI5, stronger effect = lower value 0.913 | S. cerevisiae deletion strains, locus YOR106W, strain vam3, stronger effect = lower value 0.968 | S. cerevisiae deletion strains, locus YOR136W, strain idh2, stronger effect = lower value 1.04 | S. cerevisiae deletion strains, locus YOR144C, strain elg1, stronger effect = lower value 1.02 | S. cerevisiae deletion strains, locus YOR184W, strain ser1, stronger effect = lower value 1.05 | S. cerevisiae deletion strains, locus YOR231W, strain MKK1, stronger effect = lower value 0.976 | S. cerevisiae deletion strains, locus YOR265W, strain rbl2, stronger effect = lower value 0.974 | S. cerevisiae deletion strains, locus YOR270C, strain vph1, stronger effect = lower value 0.993 | S. cerevisiae deletion strains, locus YOR290C, strain snf2, stronger effect = lower value 0.966 | S. cerevisiae deletion strains, locus YOR316C, strain cot1, stronger effect = lower value 1.03 | S. cerevisiae deletion strains, locus YPL051W, strain arl3, stronger effect = lower value 0.98 | S. cerevisiae deletion strains, locus YPL055C, strain LGE1, stronger effect = lower value 1.05 | S. cerevisiae deletion strains, locus YPL078C, strain atp4, stronger effect = lower value 0.98 | S. cerevisiae deletion strains, locus YPL106C, strain sse1, stronger effect = lower value 0.948 | S. cerevisiae deletion strains, locus YPL240C, strain hsp82, stronger effect = lower value 0.997 | S. cerevisiae deletion strains, locus YPL241C, strain CIN2, stronger effect = lower value 1.01 | S. cerevisiae deletion strains, locus YPL256C, strain CLN2, stronger effect = lower value 1 | S. cerevisiae deletion strains, locus YPR119W, strain clb2, stronger effect = lower value 1.04 | S. cerevisiae deletion strains, locus YPR141C, strain kar3, stronger effect = lower value 1.05 | S. cerevisiae deletion strains, locus YPR163C, strain tif3, stronger effect = lower value 1.03 | S. cerevisiae deletion strains, locus YPR167C, strain met16, stronger effect = lower value 1.04 | S. cerevisiae deletion strains, strain wtn01, stronger effect = lower value 1.02 | S. cerevisiae strains, strain wild type, stronger effect = lower value 1.01
